Drawing on PubChem BioAssay, this text covers inhibition for 40 compounds.

As a reminder, the inhibition is the change of the read-out against control, counted positive when it falls.

Each structure is given as a SMILES string. Calls of active or inactive are those of the source.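 The calls were made as follows: active = mean inhibition over 43.08%, the solvent-only control mean plus 3 SD; inactive = the rest.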

Chain of Nuclear receptor coactivator 3 (Homo sapiens) (Q9Y6Q9 whole entry, looked up, the tested form may be a part): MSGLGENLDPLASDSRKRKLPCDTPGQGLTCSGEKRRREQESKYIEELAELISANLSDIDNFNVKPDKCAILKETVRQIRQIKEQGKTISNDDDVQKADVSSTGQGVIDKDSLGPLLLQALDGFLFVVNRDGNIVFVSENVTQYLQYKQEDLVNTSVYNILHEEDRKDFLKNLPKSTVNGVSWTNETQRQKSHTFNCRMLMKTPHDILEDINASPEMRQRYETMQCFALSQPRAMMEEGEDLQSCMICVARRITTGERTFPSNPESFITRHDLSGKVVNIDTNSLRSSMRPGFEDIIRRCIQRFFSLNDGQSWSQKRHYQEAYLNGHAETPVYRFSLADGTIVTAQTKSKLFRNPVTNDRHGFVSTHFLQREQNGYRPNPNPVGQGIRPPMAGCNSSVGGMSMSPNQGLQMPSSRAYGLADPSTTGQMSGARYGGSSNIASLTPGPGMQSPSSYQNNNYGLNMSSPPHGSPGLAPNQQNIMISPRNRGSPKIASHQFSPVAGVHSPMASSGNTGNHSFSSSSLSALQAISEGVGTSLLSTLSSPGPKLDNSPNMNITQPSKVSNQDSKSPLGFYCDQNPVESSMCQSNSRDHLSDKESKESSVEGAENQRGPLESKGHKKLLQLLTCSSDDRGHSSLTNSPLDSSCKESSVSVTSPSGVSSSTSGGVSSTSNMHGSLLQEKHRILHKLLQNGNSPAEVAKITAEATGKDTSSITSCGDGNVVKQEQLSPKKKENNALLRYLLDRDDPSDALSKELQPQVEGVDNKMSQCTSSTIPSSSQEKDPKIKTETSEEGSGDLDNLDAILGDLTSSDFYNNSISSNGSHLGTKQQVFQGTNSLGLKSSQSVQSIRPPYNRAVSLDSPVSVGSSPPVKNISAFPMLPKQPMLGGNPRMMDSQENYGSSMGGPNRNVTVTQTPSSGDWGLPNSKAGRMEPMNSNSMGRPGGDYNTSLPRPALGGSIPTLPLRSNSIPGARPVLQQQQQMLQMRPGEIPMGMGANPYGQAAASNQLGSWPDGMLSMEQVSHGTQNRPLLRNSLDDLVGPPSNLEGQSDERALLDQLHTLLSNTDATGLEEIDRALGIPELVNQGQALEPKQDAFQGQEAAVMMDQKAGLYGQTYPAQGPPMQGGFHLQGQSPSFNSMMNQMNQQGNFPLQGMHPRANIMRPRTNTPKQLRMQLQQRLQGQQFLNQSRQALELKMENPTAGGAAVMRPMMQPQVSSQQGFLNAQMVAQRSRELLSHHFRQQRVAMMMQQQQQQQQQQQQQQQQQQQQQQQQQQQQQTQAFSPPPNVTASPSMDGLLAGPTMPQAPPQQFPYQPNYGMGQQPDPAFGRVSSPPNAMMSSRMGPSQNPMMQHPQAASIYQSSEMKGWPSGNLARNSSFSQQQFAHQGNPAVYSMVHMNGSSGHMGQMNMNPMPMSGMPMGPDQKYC

The experiment has as its target Nuclear receptor coactivator 3 (Homo sapiens) (UniProt Q9Y6Q9). The experiment in a line: NCOA3 GAL4-fusion reporter inhibition – cell-based, luminescence, quadruplicate, confirmation (AID 588792).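 Also: 0% = DMSO treated cells and 100% = gossypol at 36 µM.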 As to conditions: HEK293 GAL4-SRC3 luciferase reporter, at 3.6 µM, stronger effect = higher value. On the technique in general: In a reporter assay the amount or activity of a reporter protein is the signal.
On to `O=C(Nc1ccccc1)NN(C(=O)CCl)c1ccccc1`, for which the inhibition was -0.31% (inactive).
The figure for `CCc1ccc(-c2nc(CS(=O)CC(=O)NCc3ccco3)c(C)o2)cc1` (stereo not given) is 10.8% (inactive); for `Cc1nnc(SC(=O)N2c3ccccc3Sc3ccccc32)s1` it is 80.8% (active); for `COc1ccc2nc(C)cc(Sc3nc4ccccc4s3)c2c1` it is 28.2% (inactive).
The figure for `CC1CCN(c2ccc(-c3cccs3)nn2)CC1` is 22.9% (inactive); for `Nc1ccc(-c2nc3ccc(C(=O)O)cc3s2)cc1` it is -24% (inactive).
For `O=C(/C=C/c1ccccc1)CC(O)(c1ccccc1)C(F)(F)C(F)F` (stereo not given) the value was 11% (inactive); for `COc1ccc(/C=C/C(=O)c2ccc3c4c(cccc24)CC3)cc1OC`, 21.5% (inactive); for `O=c1cc(CCl)nc(Cc2c(Cl)cccc2Cl)[nH]1`, 21.2% (inactive).
Consider `Cc1ccc(-n2c(-c3ccc(Cl)cc3)c[n+]3c2CCC3)cc1`, for which the inhibition was 16.1% (inactive).
For `O=C(NC(CSCc1ccccc1)C(=O)N/N=C/c1ccc(O)cc1O)c1ccc([N+](=O)[O-])cc1` (stereo not given) the value was 31.7% (inactive); for `COc1cc(/C=C/C(=O)c2ccc3c(c2)OCCO3)cc(Br)c1OCC(=O)N(C)C`, 76.6% (active); for `O=C(O)CCCCCN1C(=O)CSC1=S`, -1.77% (inactive).
The figure for `COc1ccc(OCC(=O)N/N=C/c2ccc(O[C@@H]3O[C@H](CO)[C@@H](O)[C@H](O)[C@H]3O)cc2)cc1` is 20.5% (inactive).
With `Cc1cccc(Nc2nc(N)nc(CCl)n2)c1C`, the inhibition was 62.8% (active).
For `Cc1cc(Sc2nnc(N)s2)c2ccccc2n1` the value was -6.91% (inactive); for `CC(C)(C)C(=O)Nc1ccc(-c2cc3cc(Cl)ccc3o2)cc1`, -53% (inactive).
For `COc1cccc(F)c1C(C[N+](=O)[O-])c1c(N)n(C)c(=O)n(C)c1=O` (stereo not given) the value was 42.5% (inactive); for `CCOc1ccc(C(=O)C(CCC(CN(C)C)C(=O)c2ccc(OCC)cc2)CN(C)C)cc1` (stereo not given), -1.23% (inactive); for `CCN(CC)S(=O)(=O)c1ccc(N/N=C/c2cc(OC)ccc2O)nc1`, 31.4% (inactive).
The figure for `CCN(c1cccc(C)c1)c1ncnc2nc[nH]c12` is 35.9% (inactive); for `Cc1ccc(/C=C2\SC(=S)N(CCCC(=O)Nc3ccc(O)cc3)C2=O)cc1` it is 18.4% (inactive).
In the case of `CC(C)CCOc1cccc(OCC(=O)Nc2ccncc2)c1`, the inhibition is -1.73% (inactive).
The figure for `Cc1ccc2nc(NC(=O)CSCC(=O)OCC(=O)c3ccc(Br)cc3)sc2c1` is 36.5% (inactive); for `O=S(=O)(/C(=C/c1ccc(C(F)(F)F)cc1)c1nc2ccccc2[nH]1)c1ccccc1` it is 61.5% (active).
For `CCOc1cc(/C=C2\COc3ccccc3C2=O)ccc1OCC(=O)N(C)C` the value was 17.5% (inactive); for `O=C(O)c1ccc(N/N=C/c2ccc3c(c2)OCO3)cc1`, -1.59% (inactive); for `Cc1ccc(-n2nc3c(=O)n(C(C)C(=O)NCCC4=CCCCC4)nc(C)c3c2C)cc1` (stereo not given), 22.9% (inactive).
The figure for `Cc1noc(C)c1COC(=O)c1cccc(S(=O)(=O)N2CCCCCC2)c1` is 8.78% (inactive); for `CC[n+]1cc(C)ccc1/C=C/c1ccc(N(C)C)cc1` it is 45.1% (active); for `Cc1ccc(NC(=O)c2ccccc2NS(=O)(=O)c2ccc(F)cc2)cc1S(=O)(=O)N1CCCCC1` it is 12.2% (inactive).
As for `CCC(=O)c1ccc(O)c(CC=C(C)C)c1`, the inhibition was 35.8% (inactive).
For `CCOc1ccc(C(=O)O/N=C(\N)c2ccccn2)cc1` the value was -0.86% (inactive); for `COc1ccc(-c2csc3ncnc(NCCN4CCOCC4)c23)cc1`, 34.1% (inactive).
For `COc1ccc(C(=O)Nc2ccc(C)cn2)c(OC)c1` the value was -0.48% (inactive).
As for `CCCCCCC[N+](CC)(CC)CCCCc1ccc(Cl)cc1`, the inhibition was 22.1% (inactive).
With `COc1ccc(Cc2nnc(N/N=C/c3ccc(O)cc3)[nH]c2=O)cc1OC`, the inhibition was 84.4% (active).
The figure for `CC[C@@]1(O)C(=O)OCc2c1cc1n(c2=O)Cc2cc3c(CN(C)C)c(O)ccc3nc2-1` is 89.8% (active); for `Cc1nc([N+](=O)[O-])c(Sc2nc3ccccc3n2C)n1Cc1ccccc1` it is 30.1% (inactive); for `CC(=O)Nc1ccc(Oc2sc(C(=O)c3ccccc3)c(N)c2C#N)cc1` it is 20.5% (inactive).
